In the library only some 3.9% were active in any assay of this set; here they are far more common.
HSP90 inh: blocks HSP90-mediated luciferase refolding in reticulocyte lysate; Rabbit reticulocyte lysate, luciferase refolding luminescence, 3 h; inhibition, % at 5.6 µM; 290,000 compounds, 0.91% hits;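 active = inhibition above the screen-wide mean plus 3 SD, computed separately per campaign, cut at about 16% in these data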;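 also: 0% = DMSO wells and 100% = 60 µM geldanamycin wells; inhibitors lower the luminescence because luciferase stays unfolded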
TROY signal inh: TROY signaling inhibition; Q293 LMP1-TROYcd NF-kB luciferase reporter, 4 h; inhibition, % at 10 µM; 360,000 compounds, 0.98% hits;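 active = compounds whose plate-normalised and pattern-corrected inhibition of the luciferase reporter signal at the single screening dose is 50% or more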
HIF-2a inh: inhibitors of HIF-2a; 786-0 RCC cells HIF-2a reporter, luciferase luminescence, overnight; inhibition, % at 18.8 µM; 360,000 compounds, 0.72% hits; AID 624352;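 active = inhibition of the luminescence signal of 40% or more relative to plate controls, in a single-dose primary screen at 18.75 µM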
C8 TRAIL sens: sensitizes caspase-8 expressing cells to TRAIL; NB7+C8 cells + TRAIL, ATPlite viability luminescence; 360,000 compounds, 1% hits; inhibition (viability loss, TRAIL sensitization), % at 10 µM;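 active = compounds causing at least 50% loss of cell viability in the single-dose screen, relative to plate controls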
aSyn UTR inh: MLPCN primary screen, SNCA 5' untranslated region; alpha-synuclein 5'UTR reporter, inhibitor activity; inhibition, % (tested at 7.5 µM); 300,000 compounds, 0.82% hits; in the data active = inhibition above about 60%;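 also: H4 neuroglioblastoma cells stably carrying SNCA 5'UTR luciferase fusion; 0% = DMSO wells and 100% = positive control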
TWEAK Fn14 block: TWEAK-Fn14 signaling inhibition. TWEAK-stimulated Fn14 reporter cells, luciferase luminescence, 8 h. inhibition, % at 10 µM. 360,000 compounds, 2% hits. AID 1159606; in the data active = inhibition above about 50%
Numbers without * were called inactive; . = no result given.

SMILES	HSP90 inh	TROY signal inh	HIF-2a inh	C8 TRAIL sens	aSyn UTR inh	TWEAK Fn14 block
CCCn1c(=O)c2c(nc3n2CCCN3CCc2ccccc2)n(C)c1=O	0	5	14	8	24	20
Cc1cc2nc(C3CCN(Cc4nnnn4Cc4ccccc4)CC3)[nH]c2cc1C	1	4	-13	29	74*	-17
CCOc1ccc(-c2cc(C(=O)O)c3ccccc3n2)cc1	8	-9	-120	83*	-83	28
O=C(NNc1ncccc1-n1cccc1)c1ccc(Cl)cc1	-1	-5	-27	-8	-12	2
CCOc1ccc(CCNC(=O)CCNC(=O)c2ccco2)cc1OCC	-1	-2	9	2	6	4
COc1ccc(-c2nc(NCCCN(C)C)c3ccccc3n2)cc1	-4	-50	-162	31	-58	-19
CCOc1ccccc1NC(=O)COC(=O)c1cccc(-c2ccc(OC(C)=O)cc2)c1	1	62*	-77	5	4	64*
CC(=O)Oc1cc2c3c(c1)/C(=C1/SC(=S)NC1=O)C(=O)N3C(C)(C)C=C2C	1	50*	-22	6	-3	41
COc1cc([N+](=O)[O-])cc(/C=N/NC(=O)C(C)Nc2cccc3ccccc23)c1O (stereo not drawn)	6	57*	5	14	0	87*
CC(C)Nc1nc(Nc2ccc(F)cc2)c2sccc2n1	.	18	10	4	.	17
CCOc1ccc(Cl)cc1/C=N/NC(=O)c1ccccc1	-6	-30	3	1	-3	8
CC(C)Oc1cccc(C(=O)NC(=S)Nc2cccnc2)c1	0	-49	-162	13	-114	-15
Cc1ccsc1-c1cc2nc(Nc3ccc(F)cc3)n(C)c(=O)c2s1	.	-36	-76	8	.	-15
Cc1cc(C(=O)COC(=O)C2=COCCO2)c(C)n1-c1ccccc1	.	87*	14	73*	.	103*
Cc1ccc(N=Cc2ccccc2O)cc1Cl	.	7	-4	1	.	59*
CCN(CC)c1ccc(/C=N/NC(=O)c2nnn(-c3nonc3N)c2C(C)C)c(O)c1	1	11	1	13	92*	-10
O=C(N/N=C/c1cn(-c2ccccc2)nc1-c1cccs1)c1ccc(Cl)cc1	1	-11	-73	40	-66	55*
CCOc1ccc2nc(NCCCO)[nH]c2c1	1	2	-31	-21	20	13
COc1cc(OC)cc(-c2cc3ccc(OC)cc3cn2)c1	.	-25	-267	83*	.	9
O=C(Nc1nnc(C2CC2)s1)c1ccc(Cl)c(S(=O)(=O)N2CCc3ccccc3C2)c1	-2	56*	-25	22	-10	50
Cc1cc(NC(=O)CSc2nc3cc(Cl)ccc3c(=O)n2C(C)C)no1	.	2	20	8	.	-16
Fc1ccccc1N1CCN(C(c2ccnc3ccccc23)c2nnnn2-c2ccc3c(c2)OCCO3)CC1 (stereo not drawn)	.	29	-13	5	.	16
CO[C@H]1CN(C)C(=O)c2cc(NC(=O)c3ccccc3)ccc2OC[C@H](C)NC[C@@H]1C	.	.	-4	-8	.	.
O=C(O)c1cc(N/N=C/c2cccc3ccccc23)ccc1Cl	11	-19	-185	-17	-131	101*
Cc1[nH]c2ccccc2c1C(=O)COC(=O)C1CC(O)CN1S(=O)(=O)c1ccc(Cl)cc1 (stereo not drawn)	.	-5	12	-8	.	10
SMILES	HSP90 inh	TROY signal inh	HIF-2a inh	C8 TRAIL sens	aSyn UTR inh	TWEAK Fn14 block
CCN(CC)CCCNc1oc(-c2cccc(Cl)c2)nc1C#N	2	0	-33	8	-17	-13
CCOC(=O)[C@]12CCCC=C1N(Cc1ccc3c(c1)OCO3)C(=O)[C@H](CC(=O)NCc1ccc(C)o1)C2	.	-11	16	-1	.	-1
O=C(C1=C[C@H](C2CC2)C[C@H](OCCCCO)O1)N1CCN(Cc2ccc3c(c2)OCO3)CC1	17*	6	17	-4	13	-21
Cc1cc(-c2nnn(CCCOC(C)(C)C)c2C)ccc1-c1cn(CCCOC(C)(C)C)nn1	.	14	7	25	.	15
CCc1nc(Nc2ccc(OC)c(OC)c2)c2nnn(Cc3ccccc3Cl)c2n1	2	50	13	28	17	52*
CN=c1sc2c(n1C)C(=O)c1ccccc1C2=O	.	48	-98	76*	.	89*
CC(=O)Nc1cccc(C(=O)/C=C/c2ccc(F)cc2)c1	0	-19	-27	4	-103	72*
c1ccc(Nc2nnc(-c3cccnc3)s2)cc1	15	-6	-123	53*	-48	51*
NC(Cc1ccccc1)c1csc(NC(=O)Nc2ccccc2Oc2ccccc2)n1 (stereo not drawn)	.	12	20	75*	.	24
CC(=C\c1ccccc1)/C=C1/SC(=S)N(CCCC(=O)O)C1=O	1	60*	91*	6	67*	20
Cc1ccc(C(=O)CCC(=O)Nc2cc(C)ccn2)cc1	.	-24	-78	-4	.	-8
COCCCN(Cc1cc(OC)c(OC)c(OC)c1)C(=S)Nc1cccc(Cl)c1	.	6	4	-4	.	4
Cc1ccc(S(=O)(=O)Nc2ccc(Cl)cc2)cc1NC(=O)Cn1cnc2c1c(=O)n(C)c(=O)n2C	1	43	24	3	21	89*
OC(C1=CC(=Cc2ccncc2)c2ccccc21)c1ccncc1 (stereo not drawn)	.	29	21	-5	.	55*
Cc1ccc(NC2CCCN(C(=O)C3CCCC3)C2)cc1C (stereo not drawn)	2	2	-7	8	-7	12
CC(C)(C)c1cc(C(=O)Nc2ccc(F)cc2)n(Cc2ccc(F)cc2)n1	-6	63*	-59	4	-16	18
Cc1cccc(N=Nc2ccc(O)c3ncccc23)c1	3	-37	-94	30	73*	90*
COc1cccc(/C=N/Nc2ccnc(=O)[nH]2)c1O	15	-44	-116	48*	19	-16
CN1CCN(c2ncnc3c2cnn3-c2ccc(Cl)cc2)CC1	42*	80*	-35	23	33	76*
COc1ccc2cc(C#N)c(SCC(=O)N3CCCC3)nc2c1	1	-20	-61	8	-20	-19
CC(C)(C)OC(=O)N(CCc1ccccc1)Cc1ccccc1OCc1ccc(NC(=O)C2CCCC2)cc1	.	2	0	12	.	-8
